The results in this text go back to PubChem BioAssay AID624304 (Sanford-Burnham Center for Chemical Genomics, 2012).

Each structure is given as a SMILES string. The campaign covered roughly 360,000 compounds. About 1,800 (0.5%) were called active.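 Rule for the calls: active = interference check ratio from 0.5 to 1.5 plus GFP to RFP signal ratio inhibition reaching or exceeding a fixed threshold (cut at about 30% in these data, passing the limit was not always enough); inactive = the rest.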 Shown is part of a subset that was picked to be rich in actives.

A short description of this test: suppressors of acrylamide-induced Pgst-4::GFP reporter in worms, primary screen, SKN-1 inhibitor project, whole organism, uHTS, GFP/RFP fluorescence ratio, strain VP596 (AID 624304). The note with it: C. elegans VP596 Pgst-4::GFP/RFP ratio, 24 h, at 21.8 µM, active compounds read high.
The term inhibition denotes the change of the read-out against control, counted positive when it falls. As for `C=CCCC(=O)N1C[C@H]2CON(C)[C@H]2C[C@H]1c1cccc(Nc2ccccc2)c1`, the inhibition was 3.69% (inactive).
Turning to `Cc1cc(OCc2cc(C(=O)NCc3cc(C(C)C)no3)no2)cc(C)c1Cl`, the inhibition is 1.98% (inactive).
For the compound `N#CC1(Nc2ccc(-c3ccc(Cl)cc3)cc2)CCCC1`, the inhibition was 69% (active).
Regarding `COc1cc(OC)cc(C(=O)OCC(=O)Nc2sccc2C(N)=O)c1`, the inhibition is 0.966% (inactive).
For the compound `Clc1ccc(Nc2nc(-c3cccs3)cs2)nc1`, the inhibition is 84.2% (active).
In the case of `O=C(CSc1nnc(-c2ccco2)o1)NCC(=O)c1ccccc1`, the inhibition is -0.628% (inactive).
Turning to `COCCN(C(=S)Nc1cccc(Cl)c1C)C(C)c1ccco1` (configuration not stated), the inhibition was 2.25% (inactive).
As to `CCCC(=O)N1CCC1(C)C(=O)NCc1ccc(C(C)C)cc1` (configuration not stated), the inhibition was 14.8% (inactive).
As to `Clc1ccc(-c2cc(-c3ccccn3)on2)c(Cl)c1`, the inhibition was 65.8% (active).
Take `Cc1ccc(C)c(NC(=O)COC(=O)c2nn(C)c(=O)c3ccccc23)c1`: the inhibition is 0.693% (inactive).
Take `O=Cc1c(Cl)cccc1Cl`: the inhibition was 2.42% (inactive).
For the compound `CCOC(=O)c1c(C(C#N)C#N)cc(C)nc1C`, the inhibition was -3.86% (inactive).
As for `C=CCn1c(CC(=O)Nc2cccc(OC)c2)nnc1SCC(=O)NC1CCCCC1`, the inhibition was 37.9% (active).
Consider `Cc1cccc(-c2nc3c(c(SCC(=O)N4CCOCC4)n2)CCCC3)c1`, for which the inhibition is 37.9% (active).
In the case of `COCCNC(=O)CCCN1C(=O)c2ccccc2Sc2ncccc21`, the inhibition is 4.78% (inactive).
For the compound `CCCNC(=O)C1(C)CCN1C(=O)Cc1ccc(-c2ccccc2)cc1` (configuration not stated), the inhibition was -5.8% (inactive).
Take `NC(=O)C1(Nc2ccc(-c3ccccc3)cc2)CCCC1`: the inhibition was 13.2% (inactive).
The same measure for `COc1ccccc1OCC(=O)OCn1c(SC)nnc(C)c1=O`: 5.86% (inactive).
In the case of `Cc1ccc(-c2noc(-c3ccccc3C(=O)NCC3CCCO3)n2)cc1` (configuration not stated), the inhibition is -3.76% (inactive).
As for `O=S1(=O)CSCS(=O)(=O)C1`, the figure is 10.6% (inactive).
The same measure for `Cn1c(=NC(=O)C2CC2)sc2cc(F)cc(F)c21`: 38% (active); for `Cc1c(Cl)c([N+](=O)[O-])nn1CC(=O)NCCCN1CCOCC1`: 28.4% (inactive).
On to `Clc1ccc(Nc2ccc3ccccc3n2)cc1`, for which the inhibition is 47.2% (active).
In the case of `CC(C)c1ccc(NC(=O)COC(=O)c2ccc(CN3CCCC3=O)cc2)cc1`, the inhibition is -1.54% (inactive).
Turning to `CC(C)C1CCN(C(=O)C2CCC(=O)N(C3CCCCCC3)C2)CC1` (configuration not stated), the inhibition was -2.6% (inactive).
The same measure for `CCCSC(=S)NC1CCS(=O)(=O)C1` (configuration not stated): 10.7% (inactive); for `CCN(CC)S(=O)(=O)c1ccc(N(C)CCc2ccc(OC)c(OC)c2)nc1`: 43% (active); for `CC1(C(=O)NS(=O)(=O)c2ccccc2)CCN1C(=O)Cc1ccc(-c2ccccc2)cc1` (configuration not stated): 14.5% (inactive).
For `CC1CN(C(=O)CCC(=O)NCCCN2CCC(Cc3ccccc3)CC2)c2cc(Cl)ccc2O1` (configuration not stated), the inhibition was 14.9% (inactive).
Regarding `COCCNC(=O)CN(C(=O)CCC(=O)Nc1cc(C)on1)c1ccc(C)cc1C`, the inhibition is -14.7% (inactive).
In the case of `CCOc1ccc(CNC(=O)C2CC(=O)N(C3CCCC3)C2)cc1OC` (configuration not stated), the inhibition is 8.98% (inactive).
Take `CCCCn1ccnc1C(=O)c1cccc(S(=O)(=O)N2c3ccccc3CC2C)c1` (configuration not stated): the inhibition was 41.7% (active).
Turning to `CCCCN1C(=S)NC[C@@H]1C(C)CC` (some centres not stated), the inhibition is -0.152% (inactive).
The same measure for `C=CCC1(C(=O)N(C)Cc2ccccc2)CCN(C(=O)OC(C)(C)C)CC1`: 4.4% (inactive).
As to `CN(Cc1ccccc1F)c1cc2c(c3c1ccn3C)C1CCC2O1` (configuration not stated), the inhibition was 6.79% (inactive).
The same measure for `Cc1cc2c(cc1S(=O)(=O)NCc1ccc(Cl)cc1)OCC(=O)N2`: -19.4% (inactive).
In the case of `O=C(CSc1nnnn1-c1ccccc1)NCc1ccco1`, the inhibition is -15% (inactive).
With `COc1cccc(CNS(=O)(=O)c2ccc3c(c2)N(C(C)=O)CCS3)c1`, the inhibition is 19.6% (inactive).
As for `CC(C)C[C@@H](COc1ccccc1)N1CCN(CC(C)C)CCC1=O`, the inhibition was 12.3% (inactive).
Consider `O=C(CCCN1C(=O)/C(=C/c2cccs2)SC1=S)Nc1ccc(O)cc1`, for which the inhibition was 38.3% (active).
Turning to `Fc1ccc(-c2csc(-c3ccc(C4SCCS4)cc3)n2)cc1F`, the inhibition is -2.79% (inactive).
Turning to `CCOC(=O)C1=NNC2(c3ccc(Cl)cc3)C(=O)N(c3cc(C)cc(C)c3)C(=O)C12` (configuration not stated), the inhibition was 14.5% (inactive).
Consider `COc1cc2[nH]c(=S)n(Cc3ccc(F)cc3)c(=O)c2cc1OC`, for which the inhibition is -0.963% (inactive).
As for `Cc1cccc(CN2CCN(Cc3cnn(-c4ccccc4F)c3)CC2CCO)n1` (configuration not stated), the figure is -14.6% (inactive); as for `CC(Oc1ccc(Cl)cc1)c1ccnn1S(C)(=O)=O` (configuration not stated), 33.3% (active); as for `O=C(C1CCCO1)N1CCN(C(=O)C23CC4CC(CC(C4)C2)C3)CC1` (configuration not stated), 24.4% (inactive).
As for `CSc1nnc(CNC(=O)c2ccccc2)n1-c1ccc(F)cc1`, the inhibition was -6.87% (inactive).
Take `CCOc1cc2[nH]c(=O)n(CCC(=O)NCc3ccc(OC)cc3)c(=O)c2cc1OCC`: the inhibition is -1.79% (inactive).
For `CCO[C@@H]1OC(C(=O)NCc2nc3ccccc3[nH]2)=C[C@H](C2CCCCC2)[C@H]1CCCO`, the inhibition is 7.19% (inactive).
As to `Cc1nc2c(-c3ccc(F)cc3)c(C)nn2c(C)c1CCC(=O)N1CCN(c2ccccn2)CC1`, the inhibition was -5.8% (inactive).
As for `O=C(CN1C2CCC1CC(NC(=O)C1CC1)C2)NCc1ccccc1` (configuration not stated), the figure is 35.8% (active); as for `OC(c1ccc(Cl)c(F)c1)c1ncc(-c2ccccc2Cl)[nH]1` (configuration not stated), 20.6% (inactive); as for `Cc1ccc2cc(CCNC(=O)c3c(-c4ccccc4Cl)noc3C)c(=O)[nH]c2c1`, 11.2% (inactive).
Turning to `CC1CN/C(=C\C(=O)c2ccc(Br)cc2)C(=O)N1` (configuration not stated), the inhibition was 15.8% (inactive).
As for `O=C(Nc1ccc2c(c1)CCC2)c1ccc(Br)s1`, the inhibition was 9.29% (inactive).
`Cc1ccc(NC(=O)CSc2nn3c(=O)c(C)nnc3s2)cc1Cl`: the inhibition is 20.9% (inactive).
In the case of `CCCC1C(=O)N2C(N(C)C)=Nc3ccc(C)cc3N2C1=O` (configuration not stated), the inhibition was 11.9% (inactive).
Consider `COc1ccccc1C1=CC(=O)C[C@H](c2ccc(F)cc2)C1`, for which the inhibition is 8.41% (inactive).
With `O=C1CCC([N+](=O)[O-])C(c2ccccc2Br)N1` (configuration not stated), the inhibition is 9.01% (inactive).
With `CCC(C(=O)NCc1ccccc1)n1c(Cc2cc(F)cc(F)c2)nc2ccccc21` (configuration not stated), the inhibition was -5.9% (inactive).
As to `Cc1nn(-c2ncc(C(F)(F)F)cc2Cl)c(=O)n1-c1ccccc1`, the inhibition is 35.6% (active).
With `CC1Cc2ccccc2N1C(=O)CSc1nnc(C2CC2)n1C` (configuration not stated), the inhibition is 8.36% (inactive).
The same measure for `O=C(c1ccc(=O)oc1)N1CCC(C(O)(c2ccccc2)c2ccccc2)CC1`: 22.9% (inactive).
The same measure for `CC(=O)Nc1ccc(NC(=O)CSc2nnc(COc3ccccc3C)n2CC2CCCO2)cc1` (configuration not stated): -7.59% (inactive); for `Cc1nn(CC#N)c(=O)n1N(C)c1ncc(C(F)(F)F)cc1Cl`: -3.68% (inactive); for `Cc1cc(C)c2cc(C#N)c(N3CCNCC3)nc2c1`: 5.2% (inactive).
`COc1cc(OC)c(C(=O)NNC(=O)c2ccccc2-n2cccc2)cc1OC`: the inhibition is -9.97% (inactive).
Consider `COC(=O)CNC(c1ccccc1Cl)c1cc(Br)ccc1NC(=O)CCN1CCOCC1` (configuration not stated), for which the inhibition was 35.2% (active).
Consider `O=C(NCCc1nnc2ccc(SCC(=O)N3CCOCC3)nn12)c1ccccc1`, for which the inhibition is 9.19% (inactive).
`Cc1cccc(C(=O)Nc2ccc(C(=O)/C=C/c3cccs3)cc2)c1`: the inhibition is 46.6% (active).
Regarding `CC(=O)Nc1ccc(NC(=O)[C@@H](NC(=O)c2cccc(C)c2)C(C)C)cc1`, the inhibition was 12.9% (inactive).
As to `CCOC(=O)/C=C/c1ccc(C(F)(F)F)cc1S(=O)(=O)NC(C)(C)C`, the inhibition was 3.66% (inactive).
As to `CCn1nccc1C(=O)Nc1ccc(Cl)c(Cl)c1`, the inhibition was 44.5% (active).
For `O=C1/C(=C/c2cccs2)CCC1C1CCCC1` (configuration not stated), the inhibition is 41.6% (active).
`Cc1nc2nc(C)c(CCC(=O)N3CCN(c4ccccc4)CC3)c(C)n2n1`: the inhibition was 35.7% (active).
The same measure for `Cc1cccc(OCC(=O)Nc2ccccc2F)c1`: 11.3% (inactive); for `COc1ccccc1-c1cc(NC(C)=O)c2ncc(-c3ccc(F)cc3)n2c1`: 18.1% (inactive).
Take `CC1Cc2ccccc2N1S(=O)(=O)c1cccc(C(=O)NCC(c2ccco2)N2CCCC2)c1` (configuration not stated): the inhibition is 4.55% (inactive).
`CCCCOc1ccc(N(CC(=O)NC(C)C)C(=O)CCC(=O)Nc2ccccn2)cc1`: the inhibition was -1.05% (inactive).
In the case of `COc1ccc(NC(=O)C2Cc3c(-c4cccc(NC(C)=O)c4)ccnc3O2)cc1OC` (configuration not stated), the inhibition was 7.14% (inactive).
With `CCC(Oc1ccccc1)C(=O)OCC(=O)Nc1c(C)nn(-c2ccccc2)c1C` (configuration not stated), the inhibition was 15.9% (inactive).
As to `COc1ccc(C(=O)NC(=S)Nc2ccccc2N2CCN(S(C)(=O)=O)CC2)cc1OC`, the inhibition was 41% (active).
Turning to `CC1=NNC(=O)C1Cc1c(Cl)cccc1Cl` (configuration not stated), the inhibition was -3.65% (inactive).
Turning to `O=C(COC(=O)/C=C/c1cccs1)NC1CCCCC1`, the inhibition is 4.24% (inactive).
Take `CCCc1ccc(S(=O)(=O)N2CCN(C(=O)c3cc(C)on3)CC2)cc1`: the inhibition is 12.9% (inactive).
As to `CCC(=O)N1CCc2cc(S(=O)(=O)CCC(=O)N3CCN(c4ccccc4F)CC3)ccc21`, the inhibition was 20.2% (inactive).
Consider `COCCNc1nc(N)c([N+](=O)[O-])c(N2CCCCCC2)n1`, for which the inhibition was 23.7% (inactive).
On to `CCOC(=O)[C@]12CCCC=C1N(CCC1=CCCCC1)C(=O)[C@H](CC(=O)N1CCOCC1)C2`, for which the inhibition is 6.43% (inactive).
As for `C[C@H]1CN(c2ccc(Br)cc2)C(=O)[C@@H]1CC(=O)Nc1ccc(Br)cc1`, the inhibition is -1.36% (inactive).
As for `COc1cccc(NC(=O)C(C)Oc2ccccc2)c1` (configuration not stated), the inhibition was 51.2% (active).
Consider `COC(=O)c1[nH]c2ccc(Br)cc2c1NC(=O)Oc1ccccc1`, for which the inhibition was 6.84% (inactive).
The same measure for `C/C(=N\NC(=O)OC(C)(C)C)c1ccc[nH]1`: 10.7% (inactive); for `CCCCCCCCCCCCN1C(=O)CSC1c1cccnc1` (configuration not stated): -6.65% (inactive).
The same measure for `Cc1cc(NC(=O)CCN2CCN(Cc3ccccc3)CC2)ccc1Br`: 1.51% (inactive); for `CCCCNC(=O)c1onc(CSc2cccc(OC)c2)c1C(=O)O`: -12.1% (inactive).
For the compound `CCS(=O)(=O)c1ccc(-c2cccc(NC(=O)c3ccc(Br)o3)c2)nn1`, the inhibition was 19.3% (inactive).
The same measure for `CCOc1cc2[nH]c(=S)n(CCN3CCCCC3C)c(=O)c2cc1OCC` (configuration not stated): -6.45% (inactive).
